Results as given in PubChem BioAssay (Tox21).
Where “and” joins values, the source holds several entries; their conditions need not be identical. Identical values can stand only once. Inconclusive results are not listed. Calls of active or inactive are those of the source. Calls come from the whole dose curve; as a rule, active = well fitted curve in the direction sought with a large enough effect in the repeat runs; inconclusive = weak or mixed curves; inactive = no such curve, though single readings can be large; an effect the other way counts as inactive or inconclusive.

How the values were obtained:
[1] = A CellTox Green Cytotoxicity Assay to monitor cytotoxicity in HEK293 cells - 40 hour (AID 1224871); note: nearly all actives have a fitted effect of over 45% in size; note: potency is the fitted concentration of half-maximal effect
Procedure, shortened: (§1)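 Cytotoxicity was tracked continuously in HEK293 cells by a DNA-binding dye excluded from viable cells. Compounds were transferred in DMSO 5 h after seeding; fluorescence was recorded at intervals up to 40 h.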

[2] = qHTS RealTime-Glo MT Cell Viability Assay in HEK293 cells - 16 hour (AID 1224872); note: nearly all actives have a fitted effect of over 50% in size; note: potency is the fitted concentration of half-maximal effect
Procedure, shortened: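 Quantitative high-throughput screen of the Tox21 10K library in HEK293: cells and RealTime-Glo reagents plated together, compound added at 5 h, luminescence monitored through 40 h at 37 C.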

[3] = qHTS RealTime-Glo MT Cell Viability Assay in HepG2 cells - 8 hour (AID 1224873); note: nearly all actives have a fitted effect of over 55% in size; note: potency is the fitted concentration of half-maximal effect
Procedure, shortened: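 HepG2 cells mixed with RealTime-Glo MT reagents (NanoLuc plus cell-permeant prosubstrate) were seeded at 600 cells/well, incubated 5 h at 37 C/5% CO2, then pinned with compounds in DMSO; nonlytic luminescence tracked viability during 40 h treatment.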

[4] = qHTS RealTime-Glo MT Cell Viability Assay in HEK293 cells - 40 hour (AID 1224874); settings: RealTime-Glo luminescence; max response: stronger effect = lower value; note: nearly all actives have a fitted effect of over 50% in size; note: potency is the fitted concentration of half-maximal effect
Procedure, shortened: (§2)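 Nonlytic bioluminescent viability monitoring. HEK293 at 600 cells/well with reagent; 5 h settle; compound transfer by pintool; plates held at 37 C and read at set time points.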

[5] = A CellTox Green Cytotoxicity Assay to monitor cytotoxicity in HEK293 cells - 24 hour (AID 1224875); note: nearly all actives have a fitted effect of over 45% in size; note: potency is the fitted concentration of half-maximal effect
Procedure, shortened: as §1

[6] = A CellTox Green Cytotoxicity Assay to monitor cytotoxicity in HepG2 cells - 16 hour (AID 1224876); note: nearly all actives have a fitted effect of over 45% in size; note: potency is the fitted concentration of half-maximal effect
Procedure, shortened: (§3)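 Real-time, homogeneous cytotoxicity readout: dead-cell DNA staining by CellTox Green in HepG2 monolayers, fluorescence measured at timed intervals up to 40 h of continuous compound exposure.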

[7] = qHTS RealTime-Glo MT Cell Viability Assay in HepG2 cells - 32 hour (AID 1224877); note: nearly all actives have a fitted effect of over 55% in size; note: potency is the fitted concentration of half-maximal effect
Procedure, shortened: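 Compound treatment began 5 h after plating HepG2 cells (600/well) with NanoLuc luciferase and prosubstrate. Plates stayed at 37 C for 40 h; luminescence was captured at six time points, 0 h through 40 h.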

[8] = A CellTox Green Cytotoxicity Assay to monitor cytotoxicity in HepG2 cells - 24 hour (AID 1224878); note: nearly all actives have a fitted effect of over 45% in size; note: potency is the fitted concentration of half-maximal effect
Procedure, shortened: as §3

[9] = qHTS RealTime-Glo MT Cell Viability Assay in HEK293 cells - 0 hour (AID 1224880)
Procedure, shortened: as §2

[10] = A CellTox Green Cytotoxicity Assay to monitor cytotoxicity in HepG2 cells - 40 hour (AID 1224879); note: nearly all actives have a fitted effect of over 40% in size; note: potency is the fitted concentration of half-maximal effect
Procedure, shortened: as §3
% is set by controls: 0 for no effect and ±100 for the full control effect.

O.O.O.O.O.O.O=S(=O)([O-])[O-].[Ni+2]
inactive: Potency [1] | Potency [2] | Potency [3] | max response [4] -26.5% | Potency [5] | Potency [6] | Potency [7] | Potency [8] | Potency [9]

COP(=S)(OC)Oc1nc(Cl)c(Cl)cc1Cl
inactive: Potency [1] | Potency [2] | Potency [3] | max response [4] -0.946% | Potency [5] | Potency [6] | Potency [7] | Potency [8] | Potency [10] | Potency [9]

O=c1[nH]c2cc(Cl)ccc2n1C1CCNCC1
inactive: Potency [1] | Potency [2] | Potency [3] | max response [4] 4.84% | Potency [5] | Potency [6] | Potency [7] | Potency [8] | Potency [10] | Potency [9]

CCCCN(CCCC)C(=S)S
inactive: Potency [1] | Potency [2] | Potency [3] | max response [4] -4.16% | Potency [5] | Potency [6] | Potency [7] | Potency [9]

CCC[CH2][Sn]([CH2]CCC)([CH2]CCC)[CH2]CCC
active: Potency [1] 12.3 µM | Potency [2] 9.77 µM | Potency [3] 11 µM | Potency [4] 7.76 µM | Potency [5] 17.4 µM | Potency [6] 17.4 µM | Potency [7] 4.9 µM | Potency [8] 13.8 µM | Potency [10] 11 µM

Cc1cc2c3c(c1)C(c1ccccc1)=N[C@@H](NC(=O)c1ccncc1)C(=O)N3CC2
inactive: Potency [1] | Potency [2] | Potency [3] | max response [4] -16.5% | Potency [5] | Potency [6] | Potency [8] | Potency [10] | Potency [9]

CC(Cc1ccc(O)cc1)NCC(O)c1cc(O)cc(O)c1 (stereo not given)
inactive: Potency [1] | Potency [2] | Potency [3] | max response [4] 1.61% | Potency [5] | Potency [6] | Potency [7] | Potency [8] | Potency [10] | Potency [9]

C#CCO
inactive: Potency [1] | Potency [2] | Potency [3] | max response [4] 3.5% | Potency [5] | Potency [6] | Potency [8] | Potency [10] | Potency [9]

CC(=O)[O-].CC(=O)[O-].[Co+2]
inactive: Potency [1] | Potency [2] | Potency [3] | max response [4] 8.26% | Potency [5] | Potency [6] | Potency [7] | Potency [8] | Potency [10] | Potency [9]

CC[C@H](C)[C@H]1O[C@]2(C=C[C@@H]1C)C[C@@H]1C[C@@H](C/C=C(\C)[C@@H](O[C@H]3C[C@H](OC)[C@@H](O[C@H]4C[C@H](OC)[C@@H](NC)[C@H](C)O4)[C@H](C)O3)[C@@H](C)/C=C/C=C3\CO[C@@H]4[C@H](O)C(C)=C[C@@H](C(=O)O1)[C@]34O)O2
inactive: Potency [9]
active: Potency [1] 11 µM | Potency [2] 6.92 µM | Potency [3] 15.5 µM | Potency [4] 4.36 µM | Potency [5] 13.8 µM | Potency [6] 15.5 µM | Potency [7] 9.77 µM | Potency [8] 11 µM

C[N+]1(C)[C@@H]2CC[C@H]1CC(OC(=O)C(CO)c1ccccc1)C2 (stereo not given in full)
inactive: Potency [1] | Potency [2] | Potency [3] | max response [4] 8.28% | Potency [5] | Potency [6] | Potency [8] | Potency [10] | Potency [9]

CNC(C)(C)Cc1ccccc1
inactive: Potency [1] | Potency [2] | Potency [3] | max response [4] 6.36% | Potency [5] | Potency [6] | Potency [7] | Potency [8] | Potency [10] | Potency [9]

CCN(CC)CCc1c[nH]c2ccccc12
inactive: Potency [1] | Potency [2] | Potency [3] | max response [4] 6.8% | Potency [5] | Potency [6] | Potency [7] | Potency [8] | Potency [10] | Potency [9]

CNC(=O)Oc1cc(C)cc(C(C)C)c1
inactive: Potency [1] | Potency [2] | Potency [3] | max response [4] 5.9% | Potency [5] | Potency [6] | Potency [7] | Potency [8] | Potency [10] | Potency [9]

Clc1cc(Cl)c(-c2cc(Cl)c(Cl)cc2Cl)cc1Cl
inactive: Potency [1] | Potency [2] | Potency [3] | max response [4] 1.25% | Potency [5] | Potency [6] | Potency [7] | Potency [8] | Potency [9]

COc1ccc2[nH]cc(CCN(C(C)C)C(C)C)c2c1
inactive: Potency [1] | Potency [2] | Potency [3] | max response [4] -12% | Potency [5] | Potency [6] | Potency [7] | Potency [8] | Potency [9]

CCCCN(CCCC)C(=S)[S-].CCCCN(CCCC)C(=S)[S-].[Ni+2]
inactive: Potency [1] | Potency [2] | Potency [3] | max response [4] -23% | Potency [5] | Potency [6] | Potency [7] | Potency [8] | Potency [9]

CN(C)CCc1c[nH]c2ccccc12
inactive: Potency [1] | Potency [2] | Potency [3] | max response [4] -4.01% | Potency [5] | Potency [6] | Potency [7] | Potency [8] | Potency [9]

CN(C)C(=S)SSC(=S)N(C)C
active: Potency [1] 216 nM and 195 nM and 239 nM | Potency [2] 384 nM and 692 nM | Potency [3] 48.3 µM and 24.5 µM and 3.01 µM | Potency [4] 216 nM and 219 nM and 9.52 µM | Potency [5] 27.2 µM and 27.5 µM | Potency [6] 21.9 µM | Potency [8] 436 nM and 21.3 µM | Potency [10] 216 nM and 275 nM and 134 nM
inactive: Potency [9]

C=C(C)C(=O)[O][Sn]([CH2]CCC)([CH2]CCC)[CH2]CCC
inactive: Potency [9]
active: Potency [1] 0.436 µM | Potency [2] 0.389 µM | Potency [3] 0.616 µM | Potency [4] 0.245 µM | Potency [5] 2.19 µM | Potency [6] 0.49 µM | Potency [10] 0.389 µM
